High-throughput results as filed in PubChem.
Hits are enriched below; roughly 7% of the tested compounds scored in any of these assays.
NR3A LBD binder: NR3A (human) ligand-binding domain modulation. NR3A LBD differential scanning fluorimetry, Tm shift; 0% = protein alone, 100% = glycine-bound protein. Tm shift relative to glycine control, % at 25 µM. hit rate 2.5% among 340,000. AID 1259313;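 active = melting temperature shift of at least 10% of the positive control shift, at one fixed dose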
ADAM10 inh: ADAM10 inhibition, QFRET primary screen; recombinant ADAM10, EDANS/DABCYL FRET peptide cleavage, 3 h; inhibition, % at 7 µM; hit rate 0.62% among 370,000; AID 720582;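 active = inhibition above a per-campaign cutoff equal to the mean of compounds falling between control-based bounds plus 3 SD, cut at about 20% in these data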;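 note: 0% = DMSO wells while the 100% control is not disclosed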
Target sequence (O14672 214-748 limits assumed): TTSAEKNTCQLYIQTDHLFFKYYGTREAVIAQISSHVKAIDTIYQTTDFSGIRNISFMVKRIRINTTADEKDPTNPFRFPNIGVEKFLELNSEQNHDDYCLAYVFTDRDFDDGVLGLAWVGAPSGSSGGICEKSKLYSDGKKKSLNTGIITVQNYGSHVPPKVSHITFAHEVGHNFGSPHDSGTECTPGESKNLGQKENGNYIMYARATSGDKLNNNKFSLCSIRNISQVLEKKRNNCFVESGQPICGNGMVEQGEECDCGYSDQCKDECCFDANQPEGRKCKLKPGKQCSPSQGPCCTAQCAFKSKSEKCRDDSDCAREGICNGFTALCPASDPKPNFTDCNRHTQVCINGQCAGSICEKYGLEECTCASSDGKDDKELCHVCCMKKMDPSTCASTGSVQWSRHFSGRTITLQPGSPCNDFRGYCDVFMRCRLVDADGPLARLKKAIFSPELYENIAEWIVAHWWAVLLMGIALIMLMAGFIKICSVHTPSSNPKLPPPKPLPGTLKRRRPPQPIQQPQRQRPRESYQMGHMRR
KLK7 zymogen act: proKLK7 (human) activation, primary screen; activation, % at 7 µM; hit rate 0.9% among 370,000; P49862; purified proKLK7, EDANS-DABCYL substrate fluorescence; 100% is mature enzyme control, 0% vehicle;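 active = activation above the mean of all tested compounds plus 3 SD, computed per campaign excluding outliers beyond control limits, cut at about 13% in these data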
rCAG RNA binder: r(CAG) repeat RNA binding. TO-PRO-1 dye displacement fluorescence. inhibition, % at 3 µM. hit rate 1.3% among 370,000. AID 651821;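 active = inhibition above the plate cutoff, the mean of all test compounds on that plate plus 3 SD, cut at about 35% in these data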;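 note: 0% = DMSO alone and 100% = 100 µM mitoxantrone as full dye displacement; higher means more dye released from RNA so lower well fluorescence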
ADAM17 inh: ADAM17 inhibition, QFRET primary screen; P78536; recombinant ADAM17, EDANS/DABCYL FRET peptide cleavage; inhibition, % at 6.95 µM; hit rate 0.83% among 370,000;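 active = inhibition above the mean of compounds lying between control limits plus 3 SD, set per campaign, cut at about 8.5% in these data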;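 note: 0% = DMSO-only wells as the low control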
AHR activator: activators of human aryl hydrocarbon receptor. P35869. AHR-responsive luciferase reporter cells, luminescence. activation, % at 5 µM. hit rate 2.5% among 320,000. AID 2796; in the data active = activation above about 47%;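 note: 0% = vehicle wells and 100% = reference agonist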
* = called active by the depositor; . = no result given.

SMILES	NR3A LBD binder	ADAM10 inh	KLK7 zymogen act	rCAG RNA binder	ADAM17 inh	AHR activator
CC1CC(C)CN(c2nc3c(c(=O)n(C)c(=O)n3C)n2CCSc2nc3ccccc3o2)C1 (configuration not stated)	0	3	0	3	0	.
CCSC1=N/C(=C\c2ccc(C)s2)C(=O)S1	13*	-3	1	5	-2	6
O=C1N=c2ccc(Br)cc2=C1c1sc(=O)[nH]c1O	.	.	.	.	.	64*
CCn1c2ccccc2c2cc(NC(=O)COC(=O)c3ccc(F)cc3F)ccc21	.	-6	1	5	-2	.
C/C(=N\NC(=O)c1c(Cl)cnn1C)c1ccc(NC(=O)c2ccc(Br)o2)cc1	14*	-4	0	-4	-1	.
Cc1ccc2nc(NC(=O)CNS(=O)(=O)c3ccc(Br)s3)sc2c1	-1	-19	0	16	-8	10
CCCCn1c(O)c(N=Nc2ccccc2O)c2ccccc21	1	-1	0	21	-5	60*
Cc1ccc(-n2nnc(-c3cc4ccccc4n3C)n2)cc1	-1	-16	0	33	-2	46
Cc1cc(C)nc(NC(=NCCc2c[nH]c3ccccc23)NC(=O)c2ccco2)n1	-2	1	0	3	0	20
C#CCn1c(=NC(=O)c2cc(Cl)sc2Cl)sc2cc(S(N)(=O)=O)ccc21	31*	-21	-3	-16	-8	2
O=C(NCC1COc2ccccc2O1)c1ccc(NC(=O)c2cccc(F)c2F)cc1 (configuration not stated)	.	-8	0	2	-1	.
COC(=O)C1=CC(=O)C=C(OC)[C@@]12Oc1cc(C)cc(OC)c1C2=O	.	-15	2	-2	-8	.
O=C(O)C1=C(C(=O)O)C2C=CC1C2	10	-16	0	1	-6	.
Cc1c(C)n(CCc2ccccc2)c2ncnc(NCCCO)c12	-1	1	-1	-3	1	51*
Cc1[nH][nH]c(=O)c1N=Nc1ccccc1Cl	1	-2	0	2	-4	-4
Cc1nn(C)cc1/C=N/NC(=O)c1ccc2c(c1)OCO2	4	5	0	2	0	3
O=C(Nc1ccc(-c2cn3ccsc3n2)cc1)C1COc2ccccc2O1 (configuration not stated)	24*	5	0	5	1	4
COc1ccc(CN(C(=O)c2snc(C(N)=O)c2N)C(C(=O)NC2CCCC2)c2ccc(OC)c(OC)c2)cc1 (configuration not stated)	0	-101	-1	1	-34	1
CCn1c(Cc2cccs2)nnc1SCC(=O)Nc1ccc2c(c1)OCCO2	.	-2	1	2	3	.
Cc1cc(NC(=O)CN2C(=O)/C(=C/c3ccc(C(C)C)cc3)SC2=S)no1	.	-1	0	8	-3	.
COc1cc2c(cc1OC)C(COc1ccc(F)cc1)NCC2 (configuration not stated)	271*	-15	2	1	-5	5
COc1cccc(C(=O)NN2CC(O)=C(c3nc4ccccc4s3)C2=N)c1	-1	-2	1	16	0	13
O=[N+]([O-])c1ccc(O)c(N=Cc2sc3ccccc3c2O)c1	16*	-16	0	9	-1	22
O=C(Nc1ccc(N=Nc2ccccc2)cc1)c1cccc(Cl)c1	26*	3	-1	4	2	-5
Cc1cccc2cc3c(NC(=O)C(C)C)nn(C)c3nc12	0	-24	0	4	-8	72*
SMILES	NR3A LBD binder	ADAM10 inh	KLK7 zymogen act	rCAG RNA binder	ADAM17 inh	AHR activator
O=C(OCCN1CCN(C2CN(Cc3cn(Cc4ccccc4C(F)(F)F)nn3)S(=O)(=O)C2)CC1)c1cc2ccccc2o1 (configuration not stated)	.	3	0	6	0	.
COc1ccc(/C=N\NC(=O)c2ccccc2[N+](=O)[O-])cc1COc1c(F)c(F)c(F)c(F)c1F	10*	15	0	4	9	-2
COc1cccc(NC(=O)c2cccc(Cl)c2)c1	28*	-3	0	-5	-1	-4
CC(=O)NCC(=O)OCC(=O)Nc1ccc(C(C)=O)cc1	13*	5	0	5	-2	2
C#CCn1cc(/C=C2\NC(=O)NC2=O)c2ccccc21	4	0	-1	2	0	77*
CCCOc1ccc(C(=O)CCCC(=O)c2ccc(OCCC)cc2)cc1	4	-10	0	-1	-1	-1
CC(C)[C@H](NS(=O)(=O)c1ccccc1F)C(=O)OCC(=O)Nc1cccc(S(N)(=O)=O)c1	6	-8	-1	4	-1	-1
CCN(CC)CCN(C(=O)/C=C/c1cccs1)c1nc2ccc(Cl)cc2s1	-5	-27	-20	2	-9	4
C/C(=N\NC(=O)c1ccc(Cl)c(Cl)c1)c1ccc(Br)s1	-3	1	0	-1	1	13
O=[N+]([O-])c1ccc(N/N=C/c2ccccc2)c(F)c1	36*	13	2	12	5	1
N#Cc1cccc(-c2ccccc2C(=O)NC2CCCCN(Cc3ccc(Cl)cc3)C2=O)c1 (configuration not stated)	.	-1	0	4	-1	.
CCCC/C=C1/[C@@H](CC)N(Cc2ccc(OC)cc2OC)C2=N[C@@H](c3ccccc3)CC(=O)N21	.	9	.	.	4	.
CC(=O)C1=C(C)NC(SCC(=O)c2ccc(Cl)cc2)=C(C#N)C1c1ccco1 (configuration not stated)	-4	0	0	24	0	26
Cc1ccc2[nH]c(O)c(N=NC(=O)c3ccc(NS(=O)(=O)c4cccs4)cc3)c2c1	6	3	0	11	-1	18
CCOC(=O)CCCCC(=O)c1[nH]c(=O)[nH]c1CSc1nc(-c2ccccc2)c(C#N)c(=O)[nH]1	-7	8	-5	56*	0	0
O=C(NCc1ccco1)c1cc(-c2ccccc2)on1	11*	1	0	-2	-1	1
Cc1cccc(-c2cccc3c4c([nH]c23)[C@@H]2C[C@H]3[C@@H](CN2CC4)[C@H](C)ON3C)c1	.	-42	2	5	-13	.
O=C(Nc1cccc(C(F)(F)F)c1)NC1CCCCC1	-4	5	-1	-2	4	8
O=[N+]([O-])c1ccc(C=NNc2ccccc2)cc1	34*	-2	0	3	-3	.
O=C(CSc1nnc(-c2cccnc2)n1-c1ccc(Cl)cc1)c1ccc2ccccc2c1	.	-1	0	7	0	.
O=C(N/N=C/c1ccc(O)cc1)c1ccc(NC(=O)c2ccccc2Br)cc1	18*	9	0	11	2	1
COc1ccc2[nH]cc(CCn3ccc(O)c(C/C=C/c4ccccc4)c3=O)c2c1	13*	0	0	15	-2	6
CCN(CC)C(=O)[C@H]1C[C@@H]2[C@H](C[C@@H](c3ccccc3)[C@H]1C)N(c1ccc(F)cc1)C(=O)N2C/C=C(\C)CCC=C(C)C	.	-10	0	7	1	.
